The source made the active and inactive calls.
What was measured:
[1] = tested on: Plasmodium falciparum Sir2 (PF13_0152, Sir2A); experiment: pfSir2 binders on small-molecule microarrays, primary screen, biochemical, small-molecule microarray, 635 nm fluorescence (AID 1098); details: small-molecule microarray binding, fluorescence 635 nm; higher = more signal;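 also: score merges spot fluorescence intensity with its signal-to-noise ratio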
[2] = small-molecule microarray binders of probe aDKK1, primary screen, biochemical, biotinylated probe, 635/667 nm fluorescence (AID 1099); details: higher = more signal;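 also: score merges 667nm spot fluorescence with signal to noise across triplicate slides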
[3] = small-molecule microarray binders of probe aCHRDL2, primary screen, biochemical, biotinylated probe, 635/667 nm fluorescence (AID 1100); details: higher = more signal
[4] = splicing luciferase reporter signal modulators, primary screen, spliceosome inhibition project, cell-based, HEK293, splice +/- reporter (AID 1101); details: luminescence, 24 h, higher = more signal, called active from +8 up or from −8 down;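 also: HEK293 cells carrying a splicing-competent luciferase reporter gene; test concentration not given here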
[5] = target: Fibroblast growth factor 10 (Homo sapiens) (UniProt O15520); experiment: FGF10 binders on small-molecule microarrays, primary screen, biochemical, small-molecule microarray, 635 nm fluorescence (AID 1102); details: FGF10 binding, fluorescence 635 nm, higher = more signal
[6] = tested on: glycogen synthase kinase-3 (GSK3A per assay name; protocol says GSK3B); experiment: GSK3 binders on small-molecule microarrays, primary screen, biochemical, small-molecule microarray, 635 nm fluorescence, GSK3A (AID 1103); details: small-molecule microarray binding, fluorescence 635 nm; higher = more signal; also: the record names both GSK3A and GSK3B
[7] = target: Epidermal growth factor receptor (Homo sapiens) (UniProt P00533); experiment: EGFR binders on small-molecule microarrays, primary screen, biochemical, small-molecule microarray, 635 nm fluorescence (AID 1104); details: EGFR binding, higher = more signal;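 also: score merges 667 nm emission intensity with spot signal to noise over triplicate slides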
[8] = target: Follistatin-related protein 3 (Homo sapiens) (UniProt O95633); experiment: FSTL3 binders on small-molecule microarrays, primary screen, biochemical, small-molecule microarray, 635 nm fluorescence (AID 1105); details: FSTL3 binding, higher = more signal;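 also: score merges emission near 667 nm and signal to noise per printed spot across three slides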
[9] = target: Dickkopf-related protein 1 (Homo sapiens) (UniProt O94907); experiment: DKK1 binders on small-molecule microarrays, primary screen, biochemical, small-molecule microarray, 635 nm fluorescence scan (AID 1106); details: DKK1 binding, higher = more signal;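 also: score merges emission near 667 nm with signal to noise over three replicate slides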
[10] = tested on: Inhibin beta A chain (activin A); experiment: INHBA (activin A) binders on microarrays, primary screen, biochemical, small-molecule microarray, 635 nm fluorescence scan (AID 1107); details: small-molecule microarray binding, higher = more signal;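 also: mouse activin A protein probed at 4.33 µg/mL on printed slides; score merges bound-protein fluorescence near 667 nm with spot signal-to-noise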
[11] = tested on: Human papillomavirus type 1a protein E7 (residues 44-93); experiment: HPV1a E7 fragment binders on microarrays, primary screen, biochemical, small-molecule microarray, residues 44-93, 635 nm fluorescence (AID 1108); details: small-molecule microarray binding, fluorescence 635 nm; higher = more signal;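 also: E7 fragment applied at 1 µg/mL in TBST for 1 h at 4 C; score combines spot fluorescence with its signal to noise ratio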
[12] = modulators of HCV replicon luciferase signal, primary screen, HCV replication inhibitor project, Huh7 cells, luciferase reporter (AID 1109); details: 48 h, higher = more signal;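 also: huh7 hepatoma cells harbouring a luciferase neomycin HCV replicon reporter; luciferase luminescence as measure of HCV replicon replication; test concentration not given here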
[13] = target: Left-right determination factor 2 (Homo sapiens) (UniProt O00292); experiment: LEFTY2 binders on small-molecule microarrays, primary screen, biochemical, small-molecule microarray, 635 nm fluorescence scan (AID 1110); details: LEFTY2 binding, higher = more signal
[14] = target: Calmodulin-1 (Homo sapiens) (UniProt P0DP23); experiment: CALM1 binders on microarrays, EGTA buffer, profiling panel, biochemical, small-molecule microarray, Cy5-labelled CALM1 (AID 1111); details: Cy5-CALM1 binding fluorescence, higher = more signal;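 also: labelled calmodulin applied in Tris saline Tween buffer holding calcium plus EGTA and DTT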
[15] = target: Calmodulin-1 (Homo sapiens) (UniProt P0DP23); experiment: calcium-bound CALM1 binders on microarrays, profiling panel, artefact control for SMM control-protein annotation, biochemical, small-molecule microarray, Cy5-labelled CALM1, plus calcium (AID 1112); details: Cy5-CALM1 binding fluorescence, higher = more signal;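 also: score merges spot fluorescence with signal to noise from triplicate slides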
[16] = small-molecule microarray binders of probe aWnt5a, primary screen, biochemical, biotinylated probe, 635/667 nm fluorescence (AID 1113); details: higher = more signal;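 also: score merges 667 nm fluorescence intensity with signal-to-noise per printed feature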
[17] = small-molecule microarray binders of probe aShh, primary screen, biochemical, biotinylated probe, 635/667 nm fluorescence (AID 1114); details: higher = more signal;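 also: probe is biotin-labelled aShh protein from a stem cell growth factor screen; measures binding of labelled protein to compounds printed on the slide; score merges feature fluorescence at 667 nm with signal-to-noise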
[18] = small-molecule microarray binders of probe aNog, primary screen, biochemical, biotinylated probe, 635/667 nm fluorescence (AID 1115); details: higher = more signal;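 also: probe is biotinylated aNog protein used at 0.15 µg/mL for 1 h at 4 C; z-score combines 667 nm fluorescence of each spot with its signal to noise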
[19] = target: Torsin-1A-interacting protein 1 (Homo sapiens) (UniProt Q5JTV8); experiment: LAP1 binders from COS7 cell lysate, primary screen, small-molecule microarray, 635/667 nm fluorescence (AID 1116); details: COS7-hLAP1 lysate binding, 635 nm fluorescence, higher = more signal
[20] = target: Alpha-bungarotoxin (Bungarus multicinctus) (UniProt P60615); experiment: alpha-bungarotoxin binders on microarray, profiling panel, artefact control for SMM control protein annotation, biochemical, small-molecule microarray, Alexa647 label, 635/667 nm fluorescence (AID 1117); details: alpha-BTX-A647 binding fluorescence, higher = more signal
Chain of Alpha-bungarotoxin (Bungarus multicinctus) (P60615 whole entry, looked up): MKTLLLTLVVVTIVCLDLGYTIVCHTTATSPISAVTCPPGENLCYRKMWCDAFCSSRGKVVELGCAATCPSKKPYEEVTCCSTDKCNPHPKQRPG

Chain of Left-right determination factor 2 (Homo sapiens) (O00292 whole entry, looked up): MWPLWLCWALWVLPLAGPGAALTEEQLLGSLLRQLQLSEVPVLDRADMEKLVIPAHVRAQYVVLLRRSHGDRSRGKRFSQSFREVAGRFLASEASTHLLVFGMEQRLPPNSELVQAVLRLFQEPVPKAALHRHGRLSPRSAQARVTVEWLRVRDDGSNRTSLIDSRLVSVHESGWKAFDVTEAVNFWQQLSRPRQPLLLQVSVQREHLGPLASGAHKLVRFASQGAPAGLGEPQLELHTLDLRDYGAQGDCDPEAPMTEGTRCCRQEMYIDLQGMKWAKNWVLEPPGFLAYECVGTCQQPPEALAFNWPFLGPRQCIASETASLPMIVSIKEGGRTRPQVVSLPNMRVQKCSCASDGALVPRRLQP
Chain of Fibroblast growth factor 10 (Homo sapiens) (O15520 whole entry, looked up): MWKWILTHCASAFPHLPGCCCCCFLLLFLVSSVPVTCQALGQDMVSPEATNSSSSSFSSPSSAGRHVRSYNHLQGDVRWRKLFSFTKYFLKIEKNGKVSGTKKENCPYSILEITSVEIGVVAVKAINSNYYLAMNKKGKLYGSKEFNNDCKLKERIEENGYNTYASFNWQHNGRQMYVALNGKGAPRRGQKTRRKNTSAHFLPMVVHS
Chain of Torsin-1A-interacting protein 1 (Homo sapiens) (Q5JTV8 whole entry, looked up): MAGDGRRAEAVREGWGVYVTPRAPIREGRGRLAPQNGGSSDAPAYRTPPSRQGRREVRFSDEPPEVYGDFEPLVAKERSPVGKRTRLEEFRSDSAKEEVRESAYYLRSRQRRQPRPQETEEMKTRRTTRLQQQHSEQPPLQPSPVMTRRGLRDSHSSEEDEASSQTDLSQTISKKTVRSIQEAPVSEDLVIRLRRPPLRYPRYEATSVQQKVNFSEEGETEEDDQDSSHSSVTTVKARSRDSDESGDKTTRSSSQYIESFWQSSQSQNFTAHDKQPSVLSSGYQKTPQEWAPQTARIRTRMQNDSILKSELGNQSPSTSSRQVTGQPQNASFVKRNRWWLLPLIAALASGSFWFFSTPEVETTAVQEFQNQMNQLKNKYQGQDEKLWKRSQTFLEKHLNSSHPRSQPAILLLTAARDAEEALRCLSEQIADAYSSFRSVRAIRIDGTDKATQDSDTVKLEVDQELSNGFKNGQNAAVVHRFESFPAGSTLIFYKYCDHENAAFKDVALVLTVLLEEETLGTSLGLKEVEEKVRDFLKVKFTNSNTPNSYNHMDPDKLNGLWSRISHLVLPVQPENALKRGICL
Chain of Epidermal growth factor receptor (Homo sapiens) (P00533 whole entry, looked up): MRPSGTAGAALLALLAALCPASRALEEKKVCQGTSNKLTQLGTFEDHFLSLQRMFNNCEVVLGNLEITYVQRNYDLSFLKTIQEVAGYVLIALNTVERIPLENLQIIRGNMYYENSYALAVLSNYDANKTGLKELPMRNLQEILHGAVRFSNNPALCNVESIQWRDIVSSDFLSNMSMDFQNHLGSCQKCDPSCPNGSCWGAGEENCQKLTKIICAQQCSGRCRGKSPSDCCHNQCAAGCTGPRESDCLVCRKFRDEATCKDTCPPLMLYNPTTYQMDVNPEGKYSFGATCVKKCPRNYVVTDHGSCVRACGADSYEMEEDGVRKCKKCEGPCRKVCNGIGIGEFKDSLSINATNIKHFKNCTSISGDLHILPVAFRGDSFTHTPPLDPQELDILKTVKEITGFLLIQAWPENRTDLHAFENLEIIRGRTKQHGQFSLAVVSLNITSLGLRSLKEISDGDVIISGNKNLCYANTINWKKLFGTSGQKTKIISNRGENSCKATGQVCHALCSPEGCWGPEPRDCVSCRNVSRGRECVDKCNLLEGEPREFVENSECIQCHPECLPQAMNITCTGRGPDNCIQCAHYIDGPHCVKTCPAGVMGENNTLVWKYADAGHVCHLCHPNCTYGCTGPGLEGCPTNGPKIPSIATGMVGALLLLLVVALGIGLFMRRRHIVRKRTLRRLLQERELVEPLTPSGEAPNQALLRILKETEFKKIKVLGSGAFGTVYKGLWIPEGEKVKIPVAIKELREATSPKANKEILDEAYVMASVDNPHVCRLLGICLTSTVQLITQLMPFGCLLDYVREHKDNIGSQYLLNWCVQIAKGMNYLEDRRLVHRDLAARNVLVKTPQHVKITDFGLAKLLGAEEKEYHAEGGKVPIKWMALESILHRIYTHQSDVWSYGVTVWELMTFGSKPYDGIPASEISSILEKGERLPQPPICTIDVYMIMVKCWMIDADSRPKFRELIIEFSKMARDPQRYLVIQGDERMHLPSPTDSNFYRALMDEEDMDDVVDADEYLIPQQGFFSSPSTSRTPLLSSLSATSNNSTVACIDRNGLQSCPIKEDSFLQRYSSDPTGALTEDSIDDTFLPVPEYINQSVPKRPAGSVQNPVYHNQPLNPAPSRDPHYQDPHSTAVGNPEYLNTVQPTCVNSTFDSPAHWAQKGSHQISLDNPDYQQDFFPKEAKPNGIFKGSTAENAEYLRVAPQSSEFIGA
Chain of Dickkopf-related protein 1 (Homo sapiens) (O94907 whole entry, looked up): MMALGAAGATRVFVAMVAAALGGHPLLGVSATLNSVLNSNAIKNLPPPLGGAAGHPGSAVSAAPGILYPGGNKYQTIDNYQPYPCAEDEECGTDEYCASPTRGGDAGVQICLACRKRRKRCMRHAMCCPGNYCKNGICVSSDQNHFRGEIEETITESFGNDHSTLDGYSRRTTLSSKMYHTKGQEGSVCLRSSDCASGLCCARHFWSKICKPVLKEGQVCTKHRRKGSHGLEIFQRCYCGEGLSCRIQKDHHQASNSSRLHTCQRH
Chain of Follistatin-related protein 3 (Homo sapiens) (O95633 whole entry, looked up): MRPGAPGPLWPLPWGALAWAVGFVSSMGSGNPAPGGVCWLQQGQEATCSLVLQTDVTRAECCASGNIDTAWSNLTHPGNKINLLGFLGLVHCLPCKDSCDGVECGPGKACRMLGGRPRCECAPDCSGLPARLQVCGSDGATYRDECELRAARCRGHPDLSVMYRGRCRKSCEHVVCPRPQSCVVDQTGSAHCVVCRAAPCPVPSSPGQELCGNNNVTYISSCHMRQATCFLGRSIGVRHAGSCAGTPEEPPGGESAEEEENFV

SMILES | composite z-score [1] | composite z-score [2] | composite z-score [3] | z-score [4] | composite z-score [5] | composite z-score [6] | composite z-score [7] | composite z-score [8] | composite z-score [9] | composite z-score [10] | composite z-score [11] | z-score [12] | composite z-score [13] | composite z-score [14] | composite z-score [15] | composite z-score [16] | composite z-score [17] | composite z-score [18] | composite z-score [19] | composite z-score [20]
[N-]=[N+]=Nc1ccccc1C[C@@]1(C(N)=O)N=C(c2ccc(OCCCO)cc2)O[C@@H]1c1ccccc1 | 0.616 | 1.53 | 1.3 | -1.23 (inactive) | -0.0111 | -0.0514 | -0.874 | -0.0838 | -0.82 | 1.34 | 0.692 | -2.38 | -1.09 | 1.7 | 0.824 | -0.0445 | 0.456 | 0.662 | 1.26 | 0.546
CO[C@H]1COC(=O)[C@H](C)COC(=O)CC=C[C@@H](C)[C@H](OC)COC(=O)CC=C[C@@H]1C | 0.864 | -0.466 | -1.28 | 0.0172 (inactive) | 0.207 | 0.432 | 1.47 | 1.32 | 1.02 | 1.28 | -0.797 | -0.265 | 1.15 | -0.556 | -1.28 | -0.0944 | -0.0709 | -0.158 | -0.0635 | -0.289
COC(=O)CC=C[C@@H](C)[C@@H](C=NO[C@H](C)c1cn([C@@H]2COC[C@H]2O)nn1)OC | 0.626 | -0.43 | -0.611 | 0.605 (inactive) | 0.739 | 0.617 | 0.856 | 1.06 | 0.492 | -0.335 | 0.768 | 0.128 | 0.589 | -0.662 | -0.793 | -0.0478 | -0.291 | -0.0762 | -0.306 | 1.01
[N-]=[N+]=NCc1ccccc1C[C@]1(C(=O)NCc2ccccc2)N=C(c2ccc(OCCCO)cc2)O[C@H]1c1ccccc1N=[N+]=[N-] | 1.3 | 0.658 | 1.09 | 0.00592 (inactive) | 0.856 | 1.12 | -0.463 | 0.188 | -0.678 | -0.222 | 0.878 | -2.05 | -0.612 | 1.35 | 0.743 | 0.0068 | 0.162 | -0.716 | 0.855 | 0.947
COc1ccc(COC(=O)NN=C2C[C@@H](O)[C@@H](O)[C@@H]3[C@@H]4C(=O)N(Cc5ccc6c(c5)OCO6)C(=O)[C@@H]4CC[C@@H]23)cc1 | -0.454 | 0.911 | 1.39 | -1.36 (inactive) | -0.0715 | -0.52 | -0.451 | -0.226 | -0.539 | 0.556 | -0.743 | -0.404 | -0.218 | -0.389 | -0.252 | -0.0465 | 0.255 | 0.175 | 0.508 | 0.452
CCCCCN1CC=CC23O[C@@H]4C=CCOC(=O)[C@@H]4[C@H]2C(=O)N(C(CO)C(C)C)[C@@H]3C1=O (stereo not given in full) | 0.745 | -0.183 | 0.0134 | 0.253 (inactive) | -0.512 | -0.786 | -1.07 | -0.472 | -0.426 | 0.712 | -0.516 | 0.245 | -0.518 | -0.385 | -1.07 | -0.176 | -0.276 | -0.254 | -0.0843 | -0.257
CC(CCN1CCCCc2nc(C)c(C)cc21)=NOC(C)CN1CCCCc2nc(C)c(C)cc21 (stereo not given) | 1.62 | -0.142 | -0.595 | 0.127 (inactive) | 1.07 | 1.33 | 1.58 | 1.42 | 1.68 | 0.908 | 1.41 | -2.95 | 1.45 | 0.447 | -0.788 | -0.096 | -0.0709 | -0.0762 | 0.201 | 1.23
CO[C@@H]1COC(=O)CC=C[C@@H](C)[C@H](OC)COC(=O)[C@H](COCc2ccccc2)NC(=O)CC=C[C@H]1C | 1.56 | -0.516 | -1.15 | 0.0688 (inactive) | 0.303 | -0.112 | 0.461 | 0.689 | 0.444 | 1.87 | -2.18 | -1.36 | 0.62 | -1.07 | -2.36 | -0.232 | -0.302 | -0.625 | 0.0597 | -0.486
C=C(/C(=C/C[C@H](OC(C)=O)c1ccc(OCCO)cc1)c1cnc2ccccc2c1)C(C)C | 0.659 | -0.523 | -0.611 | -0.494 (inactive) | 1.49 | 0.939 | 0.333 | 1.48 | 0.658 | 1.64 | 1.41 | -1.38 | 1.06 | 0.295 | -0.184 | 0.117 | -0.0917 | -0.243 | 0.782 | 0.911
COCCCNC(=O)[C@@]1(C)c2ccccc2C(=O)N(Cc2ccc(OC(F)(F)F)cc2)[C@H]1c1ccc(CO)cc1 | 0.655 | 0.506 | 0.973 | -0.346 (inactive) | -0.527 | -1.3 | -1.11 | -0.851 | -0.401 | 0.153 | -1.56 | -0.302 | -0.738 | -0.579 | 0.751 | -0.109 | -0.2 | -0.546 | -0.668 | -1.16
O=C1C[C@]2(c3ccc([N+](=O)[O-])cc3)C(=O)N(CCN3CCOCC3)c3cc(CO)ccc3[C@H]2N1CC12CC3CC(CC(C3)C1)C2 | 0.39 | 0.398 | 0.793 | 0.14 (inactive) | -0.629 | 0.163 | -1 | -0.258 | -1.22 | 0.6 | -0.119 | -0.544 | -1.1 | 0.846 | 0.305 | -0.0455 | -0.0626 | -0.345 | 0.15 | 1.15

From PubChem BioAssay
